{"source": "PubChem BioAssay (NCATS)", "note": "Inconclusive results are not listed. A number with no mark means an inactive call. Activity calls are given as the source filed them. Calls come from the whole dose curve; as a rule, active = well fitted inhibition curve with a large enough effect; inconclusive = small, poorly fitted or top-dose-only effect; inactive = no such curve, though single readings can be large or run the other way. Positions of bridges follow the written chain, without caps; N, C: chain ends. Non-standard residues stand in square brackets, D forms with d. Residues, ends and D or L forms follow the SMILES beside them. ξ: configuration not given here. *: point of attachment. Octanoyl(6-Me) = CCC(C)CCCCC(=O)*; ξThr(3R) = C[C@@H](O)C(N)C(=O)O; dDab = NCC[C@@H](N)C(=O)O; Dab = NCC[C@H](N)C(=O)O", "data": [{"assay": "qHTS to identify inhibitors of the type 1 interferon - major histocompatibility complex class I in skeletal muscle: primary screen against the NCATS Mechanism Interrogation Plate v5.0 (MIPE) Libary (AID 1347411); note: nearly all actives have a fitted effect of over 65% in size; note: potency is the fitted concentration of half-maximal effect;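 for activity change, negative = inhibition: plate controls were vehicle for no effect and reference inhibitor for full effect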", "conditions": "iHSKM cells + IFN-b, HiBiT-tagged MHC-I luminescence, 24 h; series mostly up to 45.8 µM; activity change, negative = inhibition: at the top concentration", "procedure,_shortened": "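Luminescence from HiBiT-tagged endogenous HLA-B*08:01 served as the MHC class I read-out. CRISPR-engineered C25cl48 human myoblasts received 4.0 ng/ml IFN-beta plus compound for 24 hrs, with an 11-point, 1:3 series topping at 46 uM final.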", "values": [{"smiles": "C[C@H]1[C@@H](OC(=O)CCC(=O)O)O[C@@H]2O[C@@]3(C)CC[C@@H]4[C@H](C)CC[C@@H]1[C@@]24OO3", "activity change, negative = inhibition": "4.1%"}, {"smiles": "COc1cc2ncnc(Nc3cccc(Br)c3)c2cc1OC", "Potency": "10.4 µM (active)"}, {"smiles": "CCCCCCCCCCCCc1ccc(S(=O)(=O)Nc2nncs2)cc1", "activity change, negative = inhibition": "-15.1%"}, {"smiles": "CCC(C)CCCCC(=O)N[C@@H](CCN)C(=O)NC(C(=O)N[C@H](CCN)C(=O)N[C@@H]1CCNC(=O)C([C@@H](C)O)NC(=O)[C@@H](CCN)NC(=O)[C@@H](CCN)NC(=O)[C@@H](CC(C)C)NC(=O)[C@H](Cc2ccccc2)NC(=O)[C@H](CCN)NC1=O)[C@@H](C)O", "note": "(stereo partly drawn) ({Octanoyl(6-Me)}-[Dab][ξThr(3R)][dDab][dDab][Dab]F[dL][dDab][dDab][ξThr(3R)]; lactam 4-C)", "activity change, negative = inhibition": "-1.39%"}, {"smiles": "COc1ccc(S(=O)(=O)Nc2cc(-c3c(O)ccc4ccccc34)c(O)c3ccccc23)cc1", "Potency": "16.5 µM (active)"}, {"smiles": "O=C1NC(O)CCN1[C@@H]1O[C@H](CO)[C@H](O)[C@H]1O", "note": "(some centres undefined)", "activity change, negative = inhibition": "-6.33%"}, {"smiles": "Oc1cc(-c2nc(-c3ccccc3)[nH]c2-c2ccncc2)ccc1Cl", "Potency": "16.5 µM (active)"}, {"smiles": "COC(=O)[C@H](CCCN=C(N)N)NS(=O)(=O)c1ccc(C)cc1", "activity change, negative = inhibition": "-1.75%"}, {"smiles": "CN(C)c1ccc2cc(C(=O)N[C@@H](CCCN=C(N)CCl)C(=O)NCc3ccccc3)ccc2c1", "Potency": "20.8 µM (active)"}, {"smiles": "COc1cccc2c1C(=O)c1c(O)c3c(c(O)c1C2=O)C[C@@](O)(C(=O)CO)C[C@@H]3O[C@H]1C[C@H](N)[C@@H](O)[C@H](C)O1", "Potency": "0.829 µM (active)"}, {"smiles": "CC(C)C[C@H](NC(=O)[C@@H](NC(=O)c1cccc(-c2ccccc2)n1)[C@@H](C)O)B(O)O", "Potency": "0.0641 µM (active)"}, {"smiles": "COc1cc(O)c2c(c1)C1OC1C[C@H](O)[C@H](O)C(=O)C=CC[C@H](C)OC2=O", "note": "(some centres undefined)", "Potency": "13.1 µM (active)"}, {"smiles": "CC[C@@]1([C@@H]2O[C@@H]([C@H]3O[C@@](O)(CO)[C@H](C)C[C@H]3C)C[C@H]2C)CC[C@H]([C@]2(C)CC[C@]3(C[C@H](O)[C@@H](C)[C@@H]([C@@H](C)[C@@H](OC)[C@H](C)C(=O)O)O3)O2)O1", "activity change, negative = inhibition": "-10.4% [at 15.5 µM]"}, {"smiles": "C[C@H]1COc2c(N3CCN(C)CC3)c(F)cc3c(=O)c(C(=O)O)cn1c23", "activity change, negative = inhibition": "9.36%"}, {"smiles": "C[C@@H]1C(=O)O[C@H]2CC34[C@H]5C[C@@H](C(C)(C)C)C36[C@H](OC(=O)[C@@H]6O)O[C@@]4(C(=O)O5)[C@]21O", "note": "(some centres undefined)", "activity change, negative = inhibition": "-23%"}, {"smiles": "O=S(=O)(O)CCSSCCS(=O)(=O)O", "activity change, negative = inhibition": "1.66%"}, {"smiles": "CCOc1cc2c(c(F)c1OCC)C(=N)N(CC(=O)c1cc(N3CCOCC3)c(OC)c(C(C)(C)C)c1)C2", "Potency": "14.7 µM (active)"}, {"smiles": "Cc1cc(C(=O)NOCCO)c(Nc2ccc(I)cc2F)n(C)c1=O", "activity change, negative = inhibition": "10.1%"}, {"smiles": "Cc1ccc(O)c(C(CCN(C(C)C)C(C)C)c2ccccc2)c1", "note": "(centres undefined)", "activity change, negative = inhibition": "-7.44%"}]}]}
